Screen size: about 5,600 compounds; about 390 (7%) showed an effect of 50% or more. The list comes from a sample in which strong results are over-represented; it also holds similar structures and randomly drawn compounds. Non-standard residues stand in square brackets, D forms with d. Residues, ends and D or L forms follow the SMILES beside them. *: point of attachment. dPhe(4-NHCONH2) = NC(=O)Nc1ccc(C[C@@H](N)C(=O)O)cc1; Dihydroorotyl(S) = O=C1C[C@@H](C(=O)*)NC(=O)N1; dPhe(4-Cl) = N[C@H](Cc1ccc(Cl)cc1)C(=O)O; Phe(4-NH2) = Nc1ccc(C[C@H](N)C(=O)O)cc1; d2Nal = N[C@H](Cc1ccc2ccccc2c1)C(=O)O; Lys(iPr) = CC(C)NCCCC[C@H](N)C(=O)O; d3Pal = N[C@H](Cc1cccnc1)C(=O)O
molecular target: T1, Protein deacetylase HDAC6 (Homo sapiens) (UniProt Q9UBN7); conditions: at 10 µM
T1 sequence (whole entry): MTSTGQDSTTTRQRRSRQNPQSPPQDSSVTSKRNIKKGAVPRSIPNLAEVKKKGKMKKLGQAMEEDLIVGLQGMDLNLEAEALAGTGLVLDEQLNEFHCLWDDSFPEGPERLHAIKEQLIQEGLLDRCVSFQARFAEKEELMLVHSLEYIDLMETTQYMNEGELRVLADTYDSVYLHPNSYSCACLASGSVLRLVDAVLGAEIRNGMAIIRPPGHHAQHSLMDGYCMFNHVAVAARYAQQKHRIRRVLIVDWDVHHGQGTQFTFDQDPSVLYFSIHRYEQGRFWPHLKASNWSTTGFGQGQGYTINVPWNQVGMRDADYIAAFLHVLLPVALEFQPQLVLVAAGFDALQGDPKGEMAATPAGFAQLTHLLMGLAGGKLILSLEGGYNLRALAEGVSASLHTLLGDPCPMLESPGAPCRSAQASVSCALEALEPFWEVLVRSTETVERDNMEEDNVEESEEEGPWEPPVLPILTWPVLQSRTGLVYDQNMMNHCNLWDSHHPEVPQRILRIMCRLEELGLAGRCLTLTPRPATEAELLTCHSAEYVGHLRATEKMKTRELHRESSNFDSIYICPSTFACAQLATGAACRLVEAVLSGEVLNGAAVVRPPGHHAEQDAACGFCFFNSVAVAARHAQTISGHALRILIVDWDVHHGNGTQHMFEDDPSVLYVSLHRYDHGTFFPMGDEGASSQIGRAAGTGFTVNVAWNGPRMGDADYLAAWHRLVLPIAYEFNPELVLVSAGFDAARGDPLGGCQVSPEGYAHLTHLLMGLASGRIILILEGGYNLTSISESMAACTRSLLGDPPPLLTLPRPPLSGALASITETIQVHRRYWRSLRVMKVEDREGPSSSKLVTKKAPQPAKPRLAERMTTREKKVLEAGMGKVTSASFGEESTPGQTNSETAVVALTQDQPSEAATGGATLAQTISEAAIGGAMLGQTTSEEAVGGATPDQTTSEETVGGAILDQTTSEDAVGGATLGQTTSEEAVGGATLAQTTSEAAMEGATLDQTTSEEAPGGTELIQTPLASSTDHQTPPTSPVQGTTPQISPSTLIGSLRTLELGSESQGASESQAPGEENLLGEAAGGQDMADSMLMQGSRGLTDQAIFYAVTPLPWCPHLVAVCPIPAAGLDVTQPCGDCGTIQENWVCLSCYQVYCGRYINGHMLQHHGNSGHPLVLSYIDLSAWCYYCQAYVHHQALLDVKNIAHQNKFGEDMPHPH

| SMILES | inhibition [%] |
| --- | --- |
| CN(Cc1ccc(C(C)(C)C)cc1)Cc1cccc2ccccc12 | 2.21 |
| CC(C)c1c(NC(=O)Nc2ccc(Cl)cc2)c(=O)n(-c2ccccc2)n1C | -4.84 |
| CSc1ccc(C(=O)/C=C/c2cc(C)c(OC(C)(C)C(=O)O)c(C)c2)cc1 | -7.51 |
| FC(F)(F)c1cc(NC(=S)Nc2ccc(Br)cc2-c2nnn[nH]2)cc(C(F)(F)F)c1 | 74.5 |
| Cc1noc(-c2ccc(-c3ccc(CC(=O)O)cc3)cc2)c1NC(=O)O[C@H](C)c1ccccc1 | 15.4 |
| COC(=O)C1=C(C)NC(C)=C(C(=O)OCCSc2ccccc2)C1C (configuration not stated) | -9.24 |
| Nc1cccc(-c2cc3c(Oc4cccc(O)c4)ncnc3[nH]2)c1 | 55.1 |
| CN(C)CCN1C(=O)c2cccc3cc(N)cc(c23)C1=O | 24.8 |
| COc1cc(NC(=O)Nc2cccc(CNC(=O)O[C@H]3CCOC3)c2)ccc1-c1cnco1 | 38.8 |
| O=[N+]([O-])c1c(Nc2cc(F)cc(Cl)c2)ccc2nonc12 | 22.6 |
| N#CC(c1ccnc(OCc2ccc(CN3CCOCC3)cc2)n1)c1nc2ccccc2s1 (configuration not stated) | 73.7 |
| CC(C)[C@@H]1CC[C@@H](C)C[C@@H]1P(=O)(c1ccccc1)c1ccccc1 | -9.96 |
| O=C(NCC1(N2CCN(c3ccccc3)CC2)CCOCC1)c1cccnc1Sc1ccccc1 | 8.43 |
| CCCCC/C=C\C=C/CCCCCCCCC(=O)O | 13.9 |
| COc1ccc(Cl)c(Nc2ncnc3cc(OCC4CCN(C)CC4)c(OC)cc23)c1 | 6.69 |
| O=C(O)c1ccc(/C=C2/SC(=S)N(c3cccc(C(F)(F)F)c3)C2=O)cc1 | 4.63 |
| CN(Cc1ccccc1)C(=O)[C@H](Cc1ccc2ccccc2c1)NC(=O)[C@@H]1C[C@@H](O)CN1C(=O)c1cn(C)c2ccccc12 | 84.1 |
| O=C(O)CCCc1ccccc1 | 15.3 |
| Nc1nccc(-c2c(-c3ccc(F)cc3)ncn2C2CCCCC2)n1 | 10.1 |
| CC(C)=CCC/C(C)=C/CC/C(C)=C/CSc1ccccc1C(N)=O | -0.26 |
| COc1cc2c(NC3CCN(C(C)C)CC3)nc(N3CCC(F)(F)CC3)nc2cc1OCCCN1CCCC1 | -5.91 |

| SMILES | inhibition [%] |
| --- | --- |
| CC[N+](C)(CC)CCOC(=O)C(O)(c1ccccc1)C1CCCCC1 (configuration not stated) | -2.19 |
| O=C(O)CCC/C=C\CC1C(O)CC(O)C1/C=C/C(O)COc1cccc(Cl)c1 (racemic) | 7.35 |
| CCCCc1nc(Cl)c(C(=O)O)n1Cc1ccc(-c2ccccc2-c2nn[nH]n2)cc1 | 6.5 |
| Clc1cccc(-n2nnnc2NCc2ccccc2Oc2ccccn2)c1Cl | 0.62 |
| COc1cc2c(=O)c(-c3ccc(O)cc3)coc2cc1O | 98.7 |
| COc1cccc([C@H](O)C2CCN(CCc3ccc(F)cc3)CC2)c1OC | -1.53 |
| O=C1c2c(O)ccc(O)c2C(=O)c2c(NCCNCCO)ccc(NCCNCCO)c21 | 28.6 |
| CN(C)CCOC1=Cc2ccccc2Sc2ccc(Cl)cc21 | 96.6 |
| O=C(NC1Cc2ccccc2N(C[C@@H](O)CO)C1=O)c1cc2cc(Cl)sc2[nH]1 (some centres not stated) | -2.31 |
| CC(=O)N[C@H](Cc1ccc2ccccc2c1)C(=O)N[C@H](Cc1ccc(Cl)cc1)C(=O)N[C@H](Cc1cccnc1)C(=O)N[C@@H](CO)C(=O)N[C@@H](Cc1ccc(NC(=O)[C@@H]2CC(=O)NC(=O)N2)cc1)C(=O)N[C@H](Cc1ccc(NC(N)=O)cc1)C(=O)N[C@@H](CC(C)C)C(=O)N[C@@H](CCCCNC(C)C)C(=O)N1CCC[C@H]1C(=O)N[C@H](C)C(N)=O (Ac-[d2Nal][dPhe(4-Cl)][d3Pal]S[Phe(4-NH2)](Dihydroorotyl(S))[dPhe(4-NHCONH2)]L[Lys(iPr)]P[dA]-NH2) | 33.2 |
| CCc1ccc(OCc2ccccc2C(=O)Nc2ccc3nc(C)cc(N)c3c2)cc1 | 80.4 |
| CC(C)(C)c1cc(O)c(C(C)(C)C)cc1O | 10.7 |
| Nc1ccc2cc3ccc(N)cc3nc2c1 | 6.02 |
| CCCCc1ccc2[nH]c(NC(=O)OC)nc2c1 | 48 |
| COC(c1ccccc1)(c1ccccc1)[C@H](Oc1nc(C)cc(C)n1)C(=O)O | -8.71 |
| O=C(O)c1ccc(NC(=O)[C@H](Cc2ccc(O)cc2)NC(=O)c2ccccc2)cc1 | 10.6 |
| CN(CC[C@@H](Oc1ccc(-c2ccccc2)cc1)c1ccc(F)cc1)CC(=O)O | -3.28 |
| Cc1cc(Cn2cnc3c2C[C@@H](C(=O)O)N(C(=O)C(c2ccccc2)c2ccccc2)C3)ccc1N(C)C | 17.5 |
| Nc1sc2c(c1C(=O)c1ccc(Cl)cc1)CCCC2 | 31.2 |
| CCCCC1=NC2(CCCC2)C(=O)N1Cc1ccc(-c2ccccc2-c2nnn[nH]2)cc1 | -8.81 |
| O=C(O)c1cc(-c2ccc(F)cc2F)ccc1O | 60.9 |

| SMILES | inhibition [%] |
| --- | --- |
| O=C1NC(=O)/C(=C/c2ccc3c(c2)OC(F)(F)O3)S1 | 0.87 |
| OC[C@H]1OC(O)[C@H](F)[C@@H](O)[C@H]1O (some centres not stated) | -0.45 |
| O=C(c1ccc(F)cc1)C1CCN(CCn2c(=S)[nH]c3ccccc3c2=O)CC1 | 13.2 |
| O=C1CC2(CCCC2)CC(=O)N1CCNCC1COc2ccccc2O1 (configuration not stated) | 5.51 |
| Cc1cc(C)n(-c2cccc([C@H](CC(=O)O)CN3CC[C@@H](CCc4ccc5c(n4)NCCC5)C3)c2)n1 | -4.01 |
| O=S(=O)(NC1CCNCC1)c1cc(S(=O)(=O)c2ccccc2)ccc1C(F)(F)F | -7.14 |
| C[C@H](NCc1ccc(OCc2ccccc2F)cc1)C(N)=O | 69.4 |
| Cc1c(-c2ccccc2F)[nH]c(N)c1C#N | 28.6 |
| CN(C)C(=O)N[C@H]1CC[C@H](CCN2CCN(c3cccc(Cl)c3Cl)CC2)CC1 | 18.9 |
| O=c1c2ccccc2nc2n1CCc1c-2[nH]c2ccccc12 | 84.3 |
| O=C1Cc2cc(CCN3CCN(c4nsc5ccccc45)CC3)c(Cl)cc2N1 | 11.8 |
| O=C(OC(C(F)(F)F)C(F)(F)F)N1CCN(Cc2cccc(Oc3ccccc3)c2)CC1 | -8.39 |
| O=C(/C=C/c1ccc(O)c(O)c1)OCCc1ccccc1 | 80.7 |
| Oc1ccc(OCc2ccccc2)cc1 | 98.1 |
| CN1CCCN=C1COC(=O)C(O)(c1ccccc1)C1CCCCC1 (configuration not stated) | -6.61 |
| Nc1ncnc2c1c(COc1cccc(Cl)c1)nn2C1CCOCC1 | -8.17 |
| CCCCCCCC/C=C\CCCCCCCC(=O)N[C@@H](CO)Cc1ccc(O)cc1 | 27.9 |
| N#Cc1cc2c(OCC(O)CN3CCN(C(c4ccccc4)c4ccccc4)CC3)cccc2[nH]1 (racemic) | 3.02 |
| N#Cc1c(N)nc(SCc2ncc[nH]2)c(C#N)c1-c1ccc(O)cc1 | 54.7 |
| COc1ccc(C(=O)/C(Br)=C/C(=O)O)cc1 | -2.93 |

From ChEMBL document CHEMBL4808148, “HDAC6 screening dataset using tau-based substrate in an enzymatic assay yields selective inhibitors and activators” (2021)
